According to the supplement of paper PMC4022240:
± gives the standard deviation.

T1: HaloTag-ATRX ADD domain (163-292)
T1 chain: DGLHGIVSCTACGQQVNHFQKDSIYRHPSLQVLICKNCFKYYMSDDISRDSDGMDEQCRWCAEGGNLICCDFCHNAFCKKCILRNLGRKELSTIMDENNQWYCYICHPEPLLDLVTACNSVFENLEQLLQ


Molecular target: T1, HaloTag-ATRX ADD domain (163-292)
Experiment: peptide microarray binding signal (635 nm), min-max normalized on array (fraction of array maximum); higher = stronger binding
Conditions: peptide region: Unmod H1 variant; binder concentration: 50 nM
Outline: (§1)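 Arrays carried histone 13-mer peptide–cellulose conjugates printed in triplicate on nitrocellulose alongside a Cy3 tracer. After overnight blocking at 4°C, they were incubated for 1 h at 4°C with biotin-labelled HaloTag reader fusions (10 nM to 1 μM) plus streptavidin-Alexa Fluor 647, or with rabbit histone antibodies (1:10,000 to 1:2,000) plus anti-rabbit Alexa 647. Scanning on an Axon GenePix 4000B used 635 nm for signal and 532 nm for misprints. The binding signal reported is each triplicate's mean spot intensity after per-library min-max scaling.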

Binder	peptide microarray binding signal
PKKAPVKPKAKSS [Unmod H1 variant P K K A P V K P K A K S S]	0.0131 ± 0.00065
KAKPVKASKPKKA [Unmod H1 variant K A K P V K A S K P K K A]	0.01229 ± 0.00011
TKKEIKKVATPKK [Unmod H1 variant T K K E I K K V A T P K K]	0.0108 ± 0.00026
AKKKLAATPKKAK [Unmod H1 variant A K K K L A A T P K K A K]	0.01188 ± 3e-05
PKKSVAFKKTKKE [Unmod H1 variant P K K S V A F K K T K K E]	0.0103 ± 0.00015

Same assay, conditions: peptide region: Unmod H1 variant; binder concentration: 500 nM

Binder	peptide microarray binding signal
PKKAPVKPKAKSS [Unmod H1 variant P K K A P V K P K A K S S]	0.0107 ± 0.00047
KAKPVKASKPKKA [Unmod H1 variant K A K P V K A S K P K K A]	0.00971 ± 0.00061
TKKEIKKVATPKK [Unmod H1 variant T K K E I K K V A T P K K]	0.00952 ± 0.00026
AKKKLAATPKKAK [Unmod H1 variant A K K K L A A T P K K A K]	0.0112 ± 0.00064
PKKSVAFKKTKKE [Unmod H1 variant P K K S V A F K K T K K E]	0.00867 ± 0.00023

The binders below were run against HaloTag-ING2 PHD (mouse Ing2 200-280) in the same assay as above. Conditions: peptide region: Unmod H1 variant; binder concentration: 10 nM.
Outline: as §1

Binder	peptide microarray binding signal
PKKAPVKPKAKSS [Unmod H1 variant P K K A P V K P K A K S S]	0.00245 ± 0.0001
KAKPVKASKPKKA [Unmod H1 variant K A K P V K A S K P K K A]	0.00292 ± 7.4e-05
TKKEIKKVATPKK [Unmod H1 variant T K K E I K K V A T P K K]	0.00185 ± 3.8e-05
AKKKLAATPKKAK [Unmod H1 variant A K K K L A A T P K K A K]	0.00203 ± 2.1e-05
PKKSVAFKKTKKE [Unmod H1 variant P K K S V A F K K T K K E]	0.00203 ± 5.4e-05

Same assay, conditions: peptide region: Unmod H1 variant; binder concentration: 100 nM

Binder	peptide microarray binding signal
PKKAPVKPKAKSS [Unmod H1 variant P K K A P V K P K A K S S]	0.00496 ± 0.0015
KAKPVKASKPKKA [Unmod H1 variant K A K P V K A S K P K K A]	0.00574 ± 0.00036
TKKEIKKVATPKK [Unmod H1 variant T K K E I K K V A T P K K]	0.00482 ± 0.0004
AKKKLAATPKKAK [Unmod H1 variant A K K K L A A T P K K A K]	0.00397 ± 0.00028
PKKSVAFKKTKKE [Unmod H1 variant P K K S V A F K K T K K E]	0.00298 ± 7.3e-05

What follows are binders tested against anti-H3K4me3 antibody ab8580 in the same assay as above. Conditions: peptide region: Unmod H1 variant; binder concentration: 1:2,000 dilution.
Outline: as §1

Binder	peptide microarray binding signal
PKKAPVKPKAKSS [Unmod H1 variant P K K A P V K P K A K S S]	0.00034 ± 2.1e-05
KAKPVKASKPKKA [Unmod H1 variant K A K P V K A S K P K K A]	0.00051 ± 8.6e-06
TKKEIKKVATPKK [Unmod H1 variant T K K E I K K V A T P K K]	0.000604 ± 3e-05
AKKKLAATPKKAK [Unmod H1 variant A K K K L A A T P K K A K]	0.000415 ± 8.4e-06
PKKSVAFKKTKKE [Unmod H1 variant P K K S V A F K K T K K E]	0.000321 ± 6.7e-06

Same assay, conditions: peptide region: Unmod H1 variant; binder concentration: 1:10,000 dilution

Binder	peptide microarray binding signal
PKKAPVKPKAKSS [Unmod H1 variant P K K A P V K P K A K S S]	0.000685 ± 7.2e-06
KAKPVKASKPKKA [Unmod H1 variant K A K P V K A S K P K K A]	0.000685 ± 7.2e-06
TKKEIKKVATPKK [Unmod H1 variant T K K E I K K V A T P K K]	0.000628 ± 6.7e-06
AKKKLAATPKKAK [Unmod H1 variant A K K K L A A T P K K A K]	0.000799 ± 2.2e-05
PKKSVAFKKTKKE [Unmod H1 variant P K K S V A F K K T K K E]	0.000628 ± 6.7e-06

What follows are binders tested against anti-H3K9me3 antibody ab8898 in the same assay as above. Conditions: peptide region: Unmod H1 variant; binder concentration: 1:2,000 dilution.
Outline: as §1

Binder	peptide microarray binding signal
PKKAPVKPKAKSS [Unmod H1 variant P K K A P V K P K A K S S]	0.000362 ± 1.9e-05
KAKPVKASKPKKA [Unmod H1 variant K A K P V K A S K P K K A]	0.000196 ± 2.1e-06
TKKEIKKVATPKK [Unmod H1 variant T K K E I K K V A T P K K]	0.000121 ± 1.3e-06
AKKKLAATPKKAK [Unmod H1 variant A K K K L A A T P K K A K]	0.000272
PKKSVAFKKTKKE [Unmod H1 variant P K K S V A F K K T K K E]	0.000423 ± 4.2e-05

Same assay, conditions: peptide region: Unmod H1 variant; binder concentration: 1:10,000 dilution

Binder	peptide microarray binding signal
PKKAPVKPKAKSS [Unmod H1 variant P K K A P V K P K A K S S]	0.000865 ± 2.4e-05
KAKPVKASKPKKA [Unmod H1 variant K A K P V K A S K P K K A]	0.000692 ± 7.3e-06
TKKEIKKVATPKK [Unmod H1 variant T K K E I K K V A T P K K]	0.000519 ± 5.6e-06
AKKKLAATPKKAK [Unmod H1 variant A K K K L A A T P K K A K]	0.00098 ± 4.6e-05
PKKSVAFKKTKKE [Unmod H1 variant P K K S V A F K K T K K E]	0.000519 ± 5.6e-06
